The list is a sample of the results.
MPTP inh = mitochondrial permeability transition pore inhibitors, primary screen, biochemical, isolated mouse mitochondria, absorbance; Ca2+ swelling absorbance, 30 min; inhibition, % at 10 µM; 1.4% of 360,000 active;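 active means inhibition of 50% or more, scaled per plate between neutral and stimulator controls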
Calls only; 0 = inactive.

SMILES	MPTP inh
COc1ccc(-c2cc(C(=O)NCc3ccc(F)cc3)[nH]n2)c(C)c1	0
CC(C)(C)OC(=O)Nc1ccccc1-n1nnnc1C(C(=O)c1ccccc1)N1CCN(c2ccccn2)CC1 (stereo unspecified)	0
Cc1cc2c(cc1C)-n1nnnc1C(N(C)Cc1ccccc1)C(=O)N2 (stereo unspecified)	0
O=C(C[C@H]1CC[C@@H](NS(=O)(=O)c2ccccc2)[C@@H](CO)O1)NCc1ccc(Cl)c(Cl)c1	0
Cc1ccc(S(=O)(=O)N[C@H](CNCc2ccccc2)C(C)C)cc1	0
COC(=O)[C@@]12C[C@@H](CC(=O)N3CCOCC3)C(=O)N(Cc3ccccc3)C1=CCC(C)(C)C2	0
O=C(Nc1ccc(Cl)c(Cl)c1)N[C@@H]1CC[C@@H](CCn2cc(C3CCCCC3)nn2)O[C@@H]1CO	0
COc1ccc(N2CSC(=S)N(c3ccc(OC)cc3)C2)cc1	0
COc1cccc(-c2ccc3c(c2)O[C@H](CN(C)C(=O)c2ccccc2F)[C@H](C)CN([C@H](C)CO)S3(=O)=O)c1	0
CN(C)C(=O)c1ccc(SC(=S)NCc2ccccc2)cc1	0
CC(c1nc2ccccc2n1Cc1ccccc1)n1c(-c2cnccn2)nc2ccccc21 (stereo unspecified)	0
CC(C)c1ccc(NC(=O)Nc2nc(C(N)COCc3ccccc3)cs2)cc1 (stereo unspecified)	0
CC(=O)Nc1cc(-c2cccc(NS(C)(=O)=O)c2)cn2c(-c3ccc(F)c(Cl)c3)cnc12	0
COc1ccc([N+](=O)[O-])cc1CN1CCN(c2ncc(Cc3ccccc3)cn2)CC1	0
CCc1nc2c(OCc3ccc(C(F)(F)F)cc3)cccn2c1N(C)C(=O)C1CC1	0
CC1(C(=O)NCc2cccs2)Cc2c(-c3cccc(C(F)(F)F)c3)ccnc2O1 (stereo unspecified)	0
CCOC(=O)[C@]12CCCC=C1N(CCc1ccc(OC)c(OC)c1)C(=O)[C@H](CC(=O)N1CCSCC1)C2	0
OC(c1ccc(Cl)c(F)c1)c1ncc(-c2cccc(C(F)(F)F)c2)[nH]1 (stereo unspecified)	0
CCCCCCCCN1C(=O)[C@H](CC(=O)N2CCCC2)C[C@@]2(C(=O)OC)CC(C)(C)CC=C12	0
COc1cccc(C(O)c2ncc(-c3cccc4ccccc34)[nH]2)c1 (stereo unspecified)	0
COc1cccc(C(=O)C(=O)N2CCN(C(=O)OCc3ccccc3)CC2)c1	0
O=C(Nc1cccc2c1CCCC2)c1cc(C2CCCCN2S(=O)(=O)c2cccs2)on1 (stereo unspecified)	0
COC(=O)[C@]12CCCCC=C1N(CCc1ccc(OC)c(OC)c1)C(=O)[C@H](CC(=O)NCc1cccs1)C2	0
Cc1cccnc1C(NC(=O)C1CCN(Cc2cn(C)c3ccccc23)CC1)c1ccc(Cl)cc1 (stereo unspecified)	0
CCCCC[C@H](C)N1C[C@@H](COCc2ccccc2)Oc2cc(N3CCC[C@@H]3COC)ccc2S1(=O)=O	0
SMILES	MPTP inh
CCCCCCCCN1C(=O)[C@H](CC(=O)NCc2cccc(C(F)(F)F)c2)C[C@@]2(C(=O)OC)CC(C)(C)CC=C12	0
CCOC(=O)C1=CCC(c2ccccc2C)N(S(=O)(=O)c2ccc(C)cc2)C1 (stereo unspecified)	0
CCCCCCc1nc2nc(Cl)c(Cl)nc2[nH]1	0
C[C@@H](CO)NC(=O)c1[nH]cnc1C(=O)Nc1ccc(CNC(=O)OC(C)(C)C)cc1	0
COC(=O)[C@@]12C[C@@H](CC(=O)NCCCCc3ccccc3)C(=O)N(Cc3ccc4c(c3)OCO4)C1=CCC(C)(C)C2	0
O=C(NC1CCCC1)C(C1CC1)n1c(-c2ccncc2)nc2ccccc21 (stereo unspecified)	0
Cc1cccc(C)c1NC(=O)C(c1ccccc1OC(F)(F)F)N1CCC(c2ccccc2)CC1 (stereo unspecified)	0
CCOc1cc2c(c3c1C(c1ccccc1)N(S(=O)(=O)c1ccc(C)cc1)C3)C(=O)C=CC2=O (stereo unspecified)	0
O=C(COc1ccccc1)NC(=S)Nc1cccc2c(O)cccc12	0
CSc1ncnc2c1ncn2CCCN1CCN(Cc2cccc3ccccc23)CC1	0
COc1ccc(C2OC(CCc3ccccc3)CC3=C2C(=O)OC(C)(C)O3)cc1 (stereo unspecified)	0
CN(CCc1ccccc1)C(C(=O)c1ccc2c(c1)OCO2)c1nnnn1-c1ccccc1NC(=O)OC(C)(C)C (stereo unspecified)	0
O=C(C[C@@H]1C[C@H]2c3cc(NC(=O)C4CCC4)ccc3O[C@H]2[C@@H](CO)O1)NCc1ccc(-c2ccccc2)cc1	0
CN(C)c1ccc(-c2csc(C(O)c3ccc(F)c(F)c3)n2)cc1 (stereo unspecified)	0
CCOC(=O)[C@]12CCCC=C1N(Cc1ccccc1)C(=O)[C@H](CC(=O)N1CCC(c3ccccc3)CC1)C2	0
O=C(Cn1ccc(=O)[nH]c1=O)c1ccc([N+](=O)[O-])o1	0
C[C@H]1Cn2cnc(C(=O)Nc3cccc(Cl)c3)c2C(=O)N1	0
CCOC(=O)C1C(C(=O)OCC)C2C(=O)C3C(C(=O)OCC)C(C(=O)OCC)C3C(=O)C12 (stereo unspecified)	0
COc1cc(C(=O)C(=O)N2CCN(c3ccccc3)CC2)cc2ccccc12	0
CCCCNC(=O)c1ccc2nc(CC)c(N(C)Cc3cccs3)n2c1	0
COc1cc(Cl)ccc1OC1(C)CCN(Cc2cccn2-c2nccs2)C1 (stereo unspecified)	0
CCOC(=O)C[C@@H]1OC[C@H](C(C)C)N1S(=O)(=O)c1ccc(C)cc1	0
Cc1ccc(OCc2nc3ccccc3n2C(C)C(=O)Nc2c(C)cccc2C)cc1 (stereo unspecified)	0
O=C(NC1CCCC1)N[C@@H]1CC[C@@H](CC(=O)N2CCOCC2)O[C@@H]1CO	0
CCCCn1nnnc1C(c1ccccc1)N1CCCN(Cc2ccc(F)cc2)CC1 (stereo unspecified)	0
SMILES	MPTP inh
NC(=O)c1cccc(-c2coc3c(C(=O)NCc4ccccc4)cccc23)c1	0
COc1ccccc1-c1cnc(C(O)c2ccc(C)cc2)[nH]1 (stereo unspecified)	0
CCOC(=O)c1cc2ccccc2n1C1CCN(C)CC1	0
CC(C)(C)NC(=O)C(C1CC1)n1c(=O)c(-c2ccco2)nc2ccccc21 (stereo unspecified)	0
Cc1cccc(C)c1NC(=O)C1C(c2ccc3c(c2)OCO3)=Nc2ccccc2N1C(=O)c1cccc2ccccc12 (stereo unspecified)	0
COc1cc(F)ccc1-c1csc(C(C)(O)c2ccc(F)c(F)c2)n1 (stereo unspecified)	0
OC[C@@H]1CN(Cc2cccc3ccccc23)C[C@H](n2cnc3c(NCc4ccco4)ncnc32)O1	0
NS(=O)(=O)c1ccc(CCNc2nn3c(-c4cccc(OC(F)(F)F)c4)cnc3s2)cc1	0
COC(=O)C[C@@H]1C=C[C@H](NC(=O)Nc2ccc(F)cc2)[C@@H](CO)O1	0
CCOc1ccccc1NC(=O)C1CCCN1S(=O)(=O)c1ccc2c(c1)C(C)(C)C(=O)N2C (stereo unspecified)	0
COC(=O)[C@@]12C[C@@H](CC(=O)NCc3ccc(C)o3)C(=O)N(CCc3ccc(OC)c(OC)c3)C1=CCC(C)(C)C2	0
COc1ccc(-c2nc(NCCN(C)C)nc3ccsc23)c(C)c1	0
COC(=O)C[C@H]1C[C@H]2c3cc(NC(=O)Nc4ccc(C(F)(F)F)cc4)ccc3O[C@H]2[C@@H](CO)O1	0
